Consider 40 compounds from PubChem BioAssay.

A number with no mark means an inactive call. How the calls were made is not given here.

The test relates to Aerobactin synthetase IucA (Klebsiella pneumoniae, hypervirulent). Description: biochemical IucA inhibition screen of LOPAC library by absorbance (AID 1346212).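 Further: 100% = no compound wells and 0% = no enzyme wells.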 As to conditions: IucA enzyme assay, absorbance (OD) readout; hits give low values;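 tested at 8 µM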.
For orientation: remaining activity means the signal under treatment as a percentage of the control signal. With `COC(=O)[C@@H]1[C@H]2C[C@H]3c4[nH]c5ccccc5c4CCN3C[C@@H]2CC[C@@H]1O`, the remaining activity was 124%.
With `Cn1c(=O)[nH]c2ncn(C)c2c1=O`, the remaining activity is 113%.
Then `CN(C)CCCO[C@@H]1[C@H]2OC(C)(C)O[C@H]2O[C@@H]1[C@H](O)CO`, with 113%; and `COc1ccc2c(c1)CC[C@@H]1[C@@H]2CC[C@]2(C)[C@@H](NCCCCCCN3C(=O)CCC3=O)CC[C@@H]12`, with 119%; and `C[N+](C)(C)CC=O`, with 101%.
`O=c1[nH]c2ccccc2c2ccccc12`: the remaining activity is 97.7%.
Turning to `CNC(=O)[C@H]1O[C@@H](n2cnc3c(N)ncnc32)C(O)[C@H]1O` (stereo not given in full), the remaining activity was 129%.
Turning to `N=C(N)SCCc1cccc(CCSC(=N)N)c1`, the remaining activity is 110%.
With `CC1(C)C(=O)N(CCN2CCC(C(=O)c3ccc(F)cc3)CC2)c2ccccc21`, the remaining activity is 118%.
The figure for `CCOC(=O)c1ncn2c1CN(C)C(=O)c1cc(F)ccc1-2` is 100%.
Then `CN(C)C(N)=NCCC[C@H](N)C(=O)O`, with 97.3%.
The figure for `Nc1ccc(CCNc2ncnc3c2ncn3C2OC(CO)C(O)C2O)cc1` (stereo not given) is 124%.
Take `CC(=O)NCCc1ccc(O)c(O)c1`: the remaining activity was 116%.
Then `CC(C)(C)c1cc(/C=C(\C#N)C(N)=S)cc(C(C)(C)C)c1O`, with 97.1%; and `COc1cc2ncc(-c3ccccc3)nc2cc1OC`, with 120%.
Then `COc1cc2c(CCNC(C)=O)c[nH]c2cc1Cl`, with 115%; and `Cc1nc(N=Nc2ccc(S(=O)(=O)O)cc2S(=O)(=O)O)c(COP(=O)(O)O)c(C=O)c1O`, with 106%; and `CCCCC/C=C\C[C@@H](O)/C=C/c1cccc(C[C@@H](O)CCCCO)n1`, with 92.2%.
Then `CCCCCC(O)c1cccc(OCc2ccc3ccccc3n2)c1` (stereo not given), with 98.9%; and `COc1cc2ncnc(Nc3cccc(Cl)c3)c2cc1OC`, with 106%; and `CCCOC(=O)c1c(-c2ccccc2)nc(CC)c(C(=O)SCC)c1CCC`, with 106%.
Consider `NC(=O)C1=CN(C2OC(COP(=O)(O)OP(=O)(O)OC[C@H]3O[C@@H](n4cnc5c(N)ncnc54)C(OP(=O)(O)O)[C@H]3O)C(O)C2O)C=CC1` (stereo not given in full), for which the remaining activity was 112%.
Then `CC(C)N(CCC(=O)c1ccc2ccccc2c1)Cc1ccccc1`, with 112%; and `NC(=S)c1ccc[n+]([C@@H]2O[C@@H](COP(=O)([O-])OP(=O)(O)OC[C@H]3O[C@@H](n4cnc5c(N)ncnc54)C(OP(=O)(O)O)[C@H]3O)C(O)C2O)c1` (stereo not given in full), with 97.1%; and `CCCCCCCCCCCCCCCCCCNC(=O)OCC(COP(=O)([O-])OCC[n+]1ccsc1)OC` (stereo not given), with 126%.
The figure for `CCCn1c(=O)[nH]c(=O)c2[nH]cnc21` is 103%; for `Nc1ncnc2c1ncn2[C@@H]1O[C@H](COP(=O)(O)OP(=O)(O)OP(=O)(O)OP(=O)(O)OC[C@@H]2O[C@H](n3cnc4c(N)ncnc43)C(O)[C@@H]2O)[C@H](O)C1O` (stereo not given in full) it is 91.8%; for `NCC(O)(CS(=O)(=O)O)c1ccc(Cl)cc1` (stereo not given) it is 103%.
Then `CNc1ncnc2c1ncn2[C@@H]1O[C@H](CO)[C@@H](O)[C@H]1O`, with 125%; and `CCCNC[C@H](O)COc1ccccc1C(=O)CCc1ccccc1`, with 91.3%; and `NC(=NCc1ccc(Cl)c(Cl)c1)NC(=O)c1nc(Cl)c(N)nc1N`, with 105%.
Consider `N#C/C(=C\c1ccc(O)c(O)c1)C(=O)c1ccc(O)c(O)c1`, for which the remaining activity was 79.7%.
Turning to `CC(C)(C)c1ccc(S(=O)(=O)/C=C/C#N)cc1`, the remaining activity is 119%.
Then `O=C(Nc1nc2ccccc2n1CCN1CCOCC1)c1cccc([N+](=O)[O-])c1`, with 120%; and `CC(=O)[C@@]1(O)CC[C@H]2[C@@H]3CCC4=CC(=O)CC[C@]4(C)[C@H]3CC[C@@]21C`, with 106%.
For `C[C@@]12C(=O)OC(=O)[C@]1(C)[C@H]1CC[C@@H]2O1`, the remaining activity was 118%.
Take `c1ccc2c(c1)CCC[C@H]2Nc1nc2ccccc2[nH]1`: the remaining activity was 109%.
Turning to `CC(=O)O[C@H]1C[C@@]2(C)[C@@H](C[C@@H](O)[C@H]3[C@@]4(C)CC[C@@H](O)[C@@H](C)[C@@H]4CC[C@@]32C)/C1=C(\CCC=C(C)C)C(=O)O`, the remaining activity was 96.1%.
Then `N#Cc1cc([N+](=O)[O-])c2sc(C(N)=O)[n+]([O-])c2c1`, with 106%; and `COC1(C2=NCCN2)COc2ccccc2O1` (stereo not given), with 105%.
